The values that follow come from PubChem BioAssay (NCATS).

A short description of test [1]: Cell Viability - LYMP2-020 (AID 986). Further: nearly all actives have a fitted effect of over 55% in size. Further: potency means the concentration at half of the fitted maximal effect. The method in brief:
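qHTS, 2500 cells/well; 5 hr then 24 hr compound exposure, 37 C; CellTiter-Glo luminescence after 30 min RT; ATP decrease taken as cytotoxicity; AC50 via Hill equation; tetraoctylammonium bromide positive control.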

A short description of test [2]: Cell Viability - LYMP2-022 (AID 987). Further: nearly all actives have a fitted effect of over 55% in size. Further: potency means the concentration at half of the fitted maximal effect. The method in brief: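 Luminescent ATP read-out (CellTiter-Glo, 30 min, RT) after 24 hr, 37 C compound exposure of 2500 human lymphoblastoid cells/well in complete medium. Cytotoxicity taken as concentration-dependent ATP loss; AC50 from standard Hill equation.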
Test [3] in a line: Cell Viability - LYMP1-002 - Assay at 24 hr (AID 993). Further: on the % scale 0 is the no-effect control and ±100 the full control effect. The method in brief:
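CellTiter-Glo luminescence (intracellular ATP) after 24 h compound exposure, 37 C, in LYMP1-002 human lymphoblastoid cells; decreased ATP taken as cytotoxicity. AC50 from standard Hill fit of concentration-response curves.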

Test [4] can be described thus: Cell Viability - LYMP1-002 - Assay at 40 hr (AID 994).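 Further: 0% = DMSO only and full inhibition = 92 µM tetraoctylammonium bromide; nearly all actives have a fitted effect of over 60% in size.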 The method in brief:
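qHTS cytotoxicity; 2500 cells/well, 5 hr 37 C settle, compound 40 hr 37 C. CellTiter-Glo, 30 min RT, luminescence (ATP). Concentration-response, Hill fit → AC50. Pos. ctrl tetraoctylammonium bromide.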

Test [5] is described as follows: qHTS Assay for Identification of Small Molecule Inducers of Hypoxia Response (AID 2120; active means well fitted curve in the direction sought with a large enough effect in the signal ratio, with a control signal flat, not every such curve was filed as active; the % refers to the signal ratio; further: 0% is about no effect). The method in brief:
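Read-out: CCF4 FRET emission ratio 460nm/530nm (excitation 405nm), converted to %Activity, with AC50 fitted across a compound titration. ME-180 cells carried an HRE-driven beta-lactamase reporter; compound exposure 17 h, 37 degrees C.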

Test [6] has as its target Glucocorticoid receptor (Homo sapiens) (UniProt P04150). Description: qHTS assay for small molecule agonists of glucocorticoid receptor signaling (AID 588532; active means well fitted curve in the direction sought with a large enough effect in the signal ratio, with a control signal flat; the % refers to the signal ratio;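 further: 100% = dexamethasone at 0.1 µM and 0% = DMSO only wells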). The conditions noted are these: HeLa MMTV-bla, beta-lactamase ratio, agonist, 18 h; stronger effect = higher value; percent of dexamethasone control, DMSO zero. The method in brief: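 Titration series, up to 92 uM, applied to GRE-bla HeLa cells for 18 h at 37 C. Detection by CCF4 FRET substrate after 2 h at RT.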

Test [7] has the same target. Description: qHTS assay for small molecule antagonists of glucocorticoid receptor signaling (AID 588533; active means well fitted inhibition curve with a large enough effect in the signal ratio, with a control signal flat, not every such curve was filed as active; the % refers to the signal ratio;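 further: cells stimulated with 2 nM dexamethasone as agonist; on the % scale 0 is the no-effect control and ±100 the full control effect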). The method in brief: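 Antagonist-mode qHTS: compound titrations added to GRE-bla HeLa cells, then dexamethasone 2 nM final; 18 h, 37 C. CCF4 FRET fluorescence normalized to dexamethasone and DMSO; IC50 from Hill fit.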
Test [8] is described as follows: qHTS assay for small molecule antagonists of peroxisome proliferator-activated receptor delta signaling (AID 588535; active means well fitted inhibition curve with a large enough effect in the signal ratio, with a control signal flat, not every such curve was filed as active; the % refers to the signal ratio;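 on max response: cells co-treated with a PPAR-delta agonist as stimulator during compound exposure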). The following applies: HEK293T PPARd-UAS-bla, beta-lactamase FRET ratio, 18 h; 460 nm channel. The method in brief: (§1)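 Compounds tested in titration on PPAR-delta-UAS-bla HEK293T cells grown in charcoal/dextran-stripped serum (2%); beta-lactamase activity read via CCF4 emission at 460 and 530 nm.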

The target of test [9] is Peroxisome proliferator-activated receptor delta (Homo sapiens) (UniProt Q03181). The description is as above. The method in brief: as §1
For test [10], the target named is Peroxisome proliferator-activated receptor gamma (Homo sapiens) (UniProt P37231). Description: qHTS assay for small molecule agonists of peroxisome proliferator-activated receptor gamma signaling (AID 588536; active means well fitted curve in the direction sought with a large enough effect in the signal ratio, with a control signal flat, not every such curve was filed as active; the % refers to the signal ratio;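 further: 0% = DMSO basal wells and 100% = rosiglitazone at 2 µM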). The method in brief: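 This is an agonist-mode beta-lactamase reporter assay in HEK293 PPAR-gamma-UAS-bla cells with 1% charcoal/dextran FBS. Compound titrations ran 16 h at 37 C before CCF4 detection. EC50 and efficacy are Hill fits scaled to 2 uM rosiglitazone (100%) and DMSO basal.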

The target is the same in test [11]. Description: qHTS assay for small molecule antagonists of peroxisome proliferator-activated receptor gamma signaling (AID 588537; active means well fitted inhibition curve with a large enough effect in the signal ratio, with a control signal flat, not every such curve was filed as active; the % refers to the signal ratio;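 further: reporter cells co-stimulated with 50 nM rosiglitazone agonist during compound treatment; % of control where 0% means no effect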). The method in brief: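 HEK293 cells, PPAR-gamma-UAS-bla, 3000/well. Pre-incubation 6-6.5 h, 37 C. Compound titration with rosiglitazone 50 nM final, 16 h. CCF4 dye, 2 h RT, dual-emission fluorescence.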
Test [12] can be described thus: Cell Viability - LYMP2-024 (AID 988). Further: nearly all actives have a fitted effect of over 60% in size. Further: potency means the concentration at half of the fitted maximal effect. The method in brief: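 ATP-based luminescence (CellTiter-Glo, 30 min RT) after 24 h compound exposure at 37 C of 2500 lymphoblastoid cells/well; decrease in ATP taken as cytotoxicity. qHTS concentration-response fitted to standard Hill equation for AC50.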
Test [13] in a line: Cell Viability - LYMP2-026 (AID 989). Further: on the % scale 0 is the no-effect control and ±100 the full control effect; nearly all actives have a fitted effect of over 50% in size. The method in brief: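 qHTS cytotoxicity: 2500 cells/well, 5 hr 37 C, compound 24 hr 37 C, CellTiter-Glo 30 min RT, luminescence. Tetraoctylammonium bromide positive control. AC50 via standard Hill fit.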
Test [14] has as its target Bile acid receptor (Homo sapiens) (UniProt Q96RI1). Description: qHTS assay for small molecule antagonists of farnesoid X receptor signaling (AID 588526; calls by dose curve; further: on the % scale 0 is the no-effect control and ±100 the full control effect). The method in brief:
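Concentration-response titrations were fitted to the Hill equation for half-maximal inhibition and maximal response, with data normalised to 50 uM chenodeoxycholic acid and DMSO control wells. Cells: FXR-UAS-bla HEK293T, dialyzed FBS.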

The target in test [15] is Vitamin D3 receptor (Homo sapiens) (UniProt P11473). Description: qHTS assay for small molecule antagonists of vitamin D receptor signaling (AID 588541; calls by dose curve;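 further: receptor activated by calcitriol during compound treatment; series mostly up to about 77 µM; on the % scale 0 is the no-effect control and ±100 the full control effect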). The method in brief: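 VDR-UAS-bla HEK293T cells (2000/well, 2% charcoal-stripped FBS) were treated with titrated compounds plus 1-alpha,25-dihydroxyvitamin D3 (50 nM or 3 nM final) for 16 h at 37 C. CCF4 beta-lactamase fluorescence was read; Hill fits gave IC50.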

Test [16] has the same target. Description: qHTS assay for small molecule agonists of vitamin D receptor signaling (AID 588543; calls by dose curve;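 further: 0% = DMSO basal and 100% = reference agonist control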). The method in brief:
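VDR-UAS-bla HEK293T cells, 2000/well, 2% charcoal-stripped FBS; compound titration 16 h at 37 C; CCF4 beta-lactamase ratio read. Normalized to 50 nM 1-alpha,25-dihydroxyvitamin D3 (100%) and DMSO; Hill fit gives EC50, efficacy.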

Where “and” joins values, the source holds several entries; their conditions need not be identical. Equal values may be shown once. Inconclusive results are not listed. Calls of active or inactive are those of the source. Unless noted, the call rests on the fitted dose curve; in most records, active means well fitted cell-killing curve with a large enough effect; inconclusive means small, poorly fitted or top-dose-only effect; inactive means flat fitted curve, though single readings scatter.

Peroxisome proliferator-activated receptor gamma (Homo sapiens), sequence (P37231 whole entry, looked up): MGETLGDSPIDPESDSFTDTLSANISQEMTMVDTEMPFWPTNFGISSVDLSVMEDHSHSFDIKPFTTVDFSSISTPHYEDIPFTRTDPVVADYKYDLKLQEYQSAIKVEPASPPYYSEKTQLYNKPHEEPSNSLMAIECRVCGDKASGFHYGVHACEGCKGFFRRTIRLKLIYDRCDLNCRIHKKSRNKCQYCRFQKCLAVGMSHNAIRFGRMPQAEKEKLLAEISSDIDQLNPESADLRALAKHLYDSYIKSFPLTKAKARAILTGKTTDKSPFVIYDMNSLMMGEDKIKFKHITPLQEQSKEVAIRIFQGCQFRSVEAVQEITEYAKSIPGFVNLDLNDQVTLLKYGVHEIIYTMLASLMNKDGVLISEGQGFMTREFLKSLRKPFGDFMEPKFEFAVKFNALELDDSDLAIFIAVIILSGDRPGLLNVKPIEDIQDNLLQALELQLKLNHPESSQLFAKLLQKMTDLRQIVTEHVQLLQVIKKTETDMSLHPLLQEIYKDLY
Glucocorticoid receptor (Homo sapiens), sequence (P04150 whole entry, looked up): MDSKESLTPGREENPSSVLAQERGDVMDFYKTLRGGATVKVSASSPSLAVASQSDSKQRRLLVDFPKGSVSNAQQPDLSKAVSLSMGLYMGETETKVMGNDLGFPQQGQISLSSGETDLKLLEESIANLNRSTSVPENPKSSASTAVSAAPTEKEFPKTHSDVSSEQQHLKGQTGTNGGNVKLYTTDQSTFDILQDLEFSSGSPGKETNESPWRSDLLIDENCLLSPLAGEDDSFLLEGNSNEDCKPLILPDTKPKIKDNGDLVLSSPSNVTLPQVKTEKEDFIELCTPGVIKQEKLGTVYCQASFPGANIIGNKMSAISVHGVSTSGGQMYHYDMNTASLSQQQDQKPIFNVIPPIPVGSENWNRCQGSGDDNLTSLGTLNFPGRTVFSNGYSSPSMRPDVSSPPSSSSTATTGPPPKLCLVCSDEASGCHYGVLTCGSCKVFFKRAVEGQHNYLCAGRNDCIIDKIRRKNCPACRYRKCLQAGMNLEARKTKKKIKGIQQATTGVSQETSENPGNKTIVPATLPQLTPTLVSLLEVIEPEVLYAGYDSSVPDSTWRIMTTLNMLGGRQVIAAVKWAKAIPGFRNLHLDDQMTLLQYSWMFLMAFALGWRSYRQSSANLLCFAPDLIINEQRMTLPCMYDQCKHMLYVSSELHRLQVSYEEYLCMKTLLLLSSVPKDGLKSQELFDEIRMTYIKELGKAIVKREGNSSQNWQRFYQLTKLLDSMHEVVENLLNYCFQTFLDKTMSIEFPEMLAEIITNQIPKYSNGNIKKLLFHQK
Vitamin D3 receptor (Homo sapiens), sequence (P11473 whole entry, looked up): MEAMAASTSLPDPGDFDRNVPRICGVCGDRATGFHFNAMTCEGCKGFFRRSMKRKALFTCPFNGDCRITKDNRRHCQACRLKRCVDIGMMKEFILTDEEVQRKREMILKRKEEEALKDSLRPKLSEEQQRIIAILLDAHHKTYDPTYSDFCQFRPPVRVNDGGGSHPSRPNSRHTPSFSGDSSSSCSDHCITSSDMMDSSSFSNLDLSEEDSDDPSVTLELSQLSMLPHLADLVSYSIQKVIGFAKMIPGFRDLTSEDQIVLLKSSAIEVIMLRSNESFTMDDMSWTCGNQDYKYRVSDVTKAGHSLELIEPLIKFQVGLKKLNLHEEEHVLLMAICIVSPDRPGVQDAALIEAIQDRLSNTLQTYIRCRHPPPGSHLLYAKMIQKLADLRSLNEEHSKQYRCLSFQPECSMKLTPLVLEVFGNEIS
Peroxisome proliferator-activated receptor delta (Homo sapiens), sequence (Q03181 whole entry, looked up): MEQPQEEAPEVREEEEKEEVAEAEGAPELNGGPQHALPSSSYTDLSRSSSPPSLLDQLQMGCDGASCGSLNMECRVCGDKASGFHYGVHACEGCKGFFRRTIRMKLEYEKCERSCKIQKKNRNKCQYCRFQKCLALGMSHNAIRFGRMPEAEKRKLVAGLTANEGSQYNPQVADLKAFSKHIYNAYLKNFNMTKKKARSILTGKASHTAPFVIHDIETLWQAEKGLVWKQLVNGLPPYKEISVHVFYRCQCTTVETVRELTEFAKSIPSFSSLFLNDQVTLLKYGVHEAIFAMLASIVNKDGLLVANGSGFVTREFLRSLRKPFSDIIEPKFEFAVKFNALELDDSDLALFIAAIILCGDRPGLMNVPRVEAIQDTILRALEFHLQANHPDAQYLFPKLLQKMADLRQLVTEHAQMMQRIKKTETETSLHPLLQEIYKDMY
Bile acid receptor (Homo sapiens), sequence (Q96RI1 whole entry, looked up): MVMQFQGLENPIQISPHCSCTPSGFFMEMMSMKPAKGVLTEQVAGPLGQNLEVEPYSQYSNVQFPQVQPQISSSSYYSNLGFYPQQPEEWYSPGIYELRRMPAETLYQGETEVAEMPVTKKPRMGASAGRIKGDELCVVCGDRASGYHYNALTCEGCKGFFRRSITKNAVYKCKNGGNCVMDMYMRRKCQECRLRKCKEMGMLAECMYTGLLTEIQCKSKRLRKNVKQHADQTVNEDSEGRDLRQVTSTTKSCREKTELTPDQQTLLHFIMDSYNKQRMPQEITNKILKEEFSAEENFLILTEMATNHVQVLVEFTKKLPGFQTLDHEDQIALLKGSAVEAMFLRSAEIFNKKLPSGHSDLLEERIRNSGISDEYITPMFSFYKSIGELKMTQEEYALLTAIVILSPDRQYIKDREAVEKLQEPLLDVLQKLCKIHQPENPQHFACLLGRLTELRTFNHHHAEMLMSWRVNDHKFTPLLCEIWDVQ

With `O=[N+]([O-])c1ccc(Cl)cc1Cl`, the Potency entry in test [1], in [2], in test [3], in [4] and in test [9] was “inactive” throughout. For the same compound, the compound was classed as inactive in [5], in test [7], in test [10] and in test [11]. In addition, the activation in test [6] is 2.45% (inactive). For the same compound, the max response in [8] amounted to 2.66%.

Regarding `CCC(C)=O`, the Potency entry in test [1], in [2], in test [12], in test [3], in [4] and in test [9] was “inactive” throughout. Besides, the result in test [13], in [5], in [14], in test [10], in [15] and in test [16] was inactive. Further, in test [6], the activation was -3.19% (inactive). Also, the max response in [8] is -36.3%.

Take `CC(=O)OCCC(C)C`: the Potency result in test [1], in test [2], in test [12], in test [3], in test [4] and in [9] was “inactive” each time. Moreover, the outcome in test [5], in [7], in [10] and in [11] was inactive. Further, the activation in test [6] was 4.89% (inactive). Moreover, the max response in test [8] is -13.3%.

In the case of `COCCOC(=O)c1ccccc1C(=O)OCCOC`, the Potency result in [1], in [12], in [3], in test [4] and in test [9] was “inactive” throughout. In addition, the compound was classed as inactive in [13], in test [5], in [7], in [11], in [15] and in test [16]. The activation in test [6] was -0.475% (inactive). Moreover, the max response in test [8] is -2.63%.

Regarding `O=C(O)c1ccccc1[N+](=O)[O-]`, the Potency entry in test [1], in test [12], in test [3] and in test [4] was “inactive” throughout. For the same compound, the outcome in test [13], in [5], in test [14], in [7], in test [10] and in [11] was inactive. Moreover, the outcome in test [15] and in test [16] was inactive. In addition, the activation in test [6] was 7.49% (inactive).

In the case of `CSCCC=O`, the Potency result in test [1], in [2], in [12], in test [3] and in test [4] was “inactive” in each case. The call in [5], in [14], in test [7], in test [10], in test [15] and in test [16] was inactive. In [6], the activation is -3.21% (inactive). Also, the max response in test [8] was -13.1%.

As for `C1CCOC1`, the Potency entry in [1], in test [2], in test [12], in test [3] and in test [4] was “inactive” in each case. Also, the outcome in test [13], in test [5], in test [14], in [7], in test [10] and in [15] was inactive. Also, the compound was classed as inactive in test [16]. Also, the activation in test [6] was 0.528% (inactive).

Turning to `O=C1OC(=O)c2c(Br)c(Br)c(Br)c(Br)c21`, the Potency result in test [1], in test [2], in [12], in test [3], in [4] and in test [9] was “inactive” throughout. Besides, the compound was classed as inactive in test [13], in test [5], in test [7], in test [10], in [11] and in [15]. Moreover, in test [16], the result was inactive. In addition, the activation in test [6] is -2.08% (inactive) and -7.32% (inactive). Also, the max response in test [8] was 19.7% and -28%.

As to `O=C1OC(=O)c2c(Cl)c(Cl)c(Cl)c(Cl)c21`, the Potency entry in test [1], in test [2], in [12], in test [3], in [4] and in [9] was “inactive” each time. Besides, the result in test [13], in test [5], in [14] and in test [10] was inactive. In addition, the max response in test [8] was -11.3%.

Take `COc1cccc(N)c1`: the Potency result in test [1], in test [2], in test [12] and in [4] was “inactive” in each case. In addition, the result in test [13], in [5], in test [14], in test [7], in test [15] and in [16] was inactive. The activation in test [6] was 1.73% (inactive).

Turning to `O=CNc1ccccc1`, the Potency result in test [1], in [2], in test [12], in test [3] and in test [4] was “inactive” throughout. For the same compound, the result in test [13], in [5], in test [14], in test [11], in test [15] and in [16] was inactive. In addition, the activation in [6] is -0.553% (inactive).

Consider `O=C(O)c1ccc(CO)o1`, for which the Potency result in test [1], in [2] and in test [4] was “inactive” each time. Besides, the compound was called inactive in [13], in [5], in test [14], in test [15] and in test [16]. In addition, the activation in test [6] was -2.95% (inactive).

For `CCCCC/C=C/C=C/C=O`, the Potency is 39.8 µM (active) in test [1], 50.1 µM (active) in [2] and 50.1 µM (active) in test [12]. Further, the Potency result in test [4] and in test [9] was “inactive” each time. Further, the compound was called inactive in test [5], in test [14], in [7], in test [15] and in test [16]. Besides, the activation in test [6] was -3.04% (inactive) and 0.369% (inactive). In test [8], the max response worked out at 16.5%.

Turning to `C=CC(=O)OCCCC`, the Potency result in test [1], in test [2], in [3], in [4] and in [9] was “inactive” in each case. Moreover, the call in test [13], in test [5], in test [14], in test [7], in test [15] and in [16] was inactive. Besides, in [6], the activation was 6.23% (inactive). In addition, the max response in [8] is -13.6%.

`O=C(O)c1ccccc1Cl`: the Potency entry in [1], in test [2], in test [3], in test [4] and in test [9] was “inactive” each time. Further, the compound was called inactive in test [13], in test [5], in test [14], in test [10], in [15] and in test [16]. Also, in test [8], the max response is -1.82%.

Regarding `CC(C)C=O`, the Potency result in [1], in test [2], in [12], in test [3], in [4] and in test [9] was “inactive” each time. Besides, the call in [13], in test [5], in test [7], in test [10], in test [15] and in [16] was inactive. Moreover, the max response in [8] was -3.06%.

For `CC(C)C(C)C`, the Potency entry in test [1], in test [2], in test [12], in test [3] and in test [4] was “inactive” each time. Moreover, the result in [13], in test [5], in test [7], in test [10] and in test [11] was inactive. Moreover, the activation in test [6] was -6.49% (inactive).

Take `S=C([S-])NCCNC(=S)[S-].[Zn+2]`: the Potency entry in [1], in [2], in test [12], in test [3] and in [4] was “inactive” each time. Further, the outcome in test [13], in test [5], in test [7], in test [10], in [11] and in [16] was inactive.

Turning to `CCN(C(=O)N(CC)c1ccccc1)c1ccccc1`, the Potency result in [1], in test [2], in test [12], in test [3] and in [4] was “inactive” each time. Besides, the call in [13], in test [5] and in test [10] was inactive. Also, the activation in test [6] is -1.59% (inactive).
